IL-1B inflam inh = blocks inflammasome-driven IL-1 beta release. THP-1 LPS/ATP IL-1B secretion, AlphaLISA, 16 h; active compounds read low. activity change, % at 57.5 µM. 360,000 compounds, 4.7% hits. AID 743279; in the data active means activity change below about -50%; inconclusive means mostly about -30% to -49%; further: on the % scale 0 is the no-effect control and ±100 the full control effect
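Secreted IL-1B measured by AlphaLISA bead assay after 16 h compound exposure of THP-1 cells; compounds (final up to 57.5 uM) added 1 h before LPS (250 ng/mL) and ATP (1.25 mM) stimulation; lower signal means less secretion.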
TGFb SMAD3 inh = inhibitors of TGF-b signaling. HepG2 CAGA-GFP TGF-b/SMAD3 reporter, GFP fluorescence, 18 h; TGF-beta stimulated, 500 pg/mL final. Potency, µM (top dose mostly 46.1 µM), inactives show top-dose activity, negative = inhibition, actives largely listed as inhibitors. 410,000 compounds, 1.2% hits. AID 588855; further: potency means the concentration at half of the fitted maximal effect; on the % scale 0 is the no-effect control and ±100 the full control effect; nearly all actives have a fitted effect of over 65% in size
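Using HEPG2 CAGA-GFP reporter cells at 1000 cells/well, we pinned test compounds, stimulated with recombinant TGF-beta (500 pg/mL final) and measured total well GFP after 18 h.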
HepG2 tox = kills HepG2 cells in TGF-b inhibitor counter-screen | HepG2 CAGA-GFP viability, ATP luminescence, 18 h | Potency, µM (titrated, usually from 46.1 µM), inactives show at the top dose activity change, negative = cytotoxicity, most hits filed as cytotoxic | 410,000 compounds, 0.76% hits | AID 588856; further: potency means the concentration at half of the fitted maximal effect
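HepG2 CAGA-GFP cells (1000/well, DMEM with 1% FBS) received compound, then TGF-beta at 500 pg/mL final, and were incubated 18 hours at 37 degrees C. Viability was read by CellTiter-Glo luminescence. Media-only wells were set as complete cell-killing and DMSO as no toxicity.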
DT40 TDP1 no CPT = qHTS for Inhibitors of human tyrosyl-DNA phosphodiesterase 1 (TDP1): qHTS in cells in absence of CPT. DT40 Tdp1-/- hTDP1 cells, no CPT, ATP luminescence, 48 h. Potency, µM (top dose mostly 46.2 µM), inactives show at the highest dose activity change, negative = growth inhibition, hits mostly inhibitors. 420,000 compounds, 15% hits; further: potency means the concentration at half of the fitted maximal effect; on the % scale 0 is the no-effect control and ±100 the full control effect; nearly all actives have a fitted effect of over 55% in size
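DT40 Tdp1-/-;hTDP1 cells, no CPT (DMSO vehicle only), 400 cells/well; compounds pin-transferred; ≥48 hr, 37 °C; CellTiter-Glo 30 min RT dark, luminescence read.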
TDP1 block = blocks human tyrosyl-DNA phosphodiesterase 1 | Q9NUW8 | recombinant TDP1, AlphaScreen DNA substrate cleavage | Potency, µM (highest dose often 130 µM), for the others: at the top dose activity change, negative = inhibition, most hits filed as inhibitors | 350,000 compounds, 0.28% hits | AID 485290; further: potency means the concentration at half of the fitted maximal effect; on the % scale 0 is the no-effect control and ±100 the full control effect; nearly all actives have a fitted effect of over 40% in size
Target sequence (Q9NUW8 whole entry, looked up): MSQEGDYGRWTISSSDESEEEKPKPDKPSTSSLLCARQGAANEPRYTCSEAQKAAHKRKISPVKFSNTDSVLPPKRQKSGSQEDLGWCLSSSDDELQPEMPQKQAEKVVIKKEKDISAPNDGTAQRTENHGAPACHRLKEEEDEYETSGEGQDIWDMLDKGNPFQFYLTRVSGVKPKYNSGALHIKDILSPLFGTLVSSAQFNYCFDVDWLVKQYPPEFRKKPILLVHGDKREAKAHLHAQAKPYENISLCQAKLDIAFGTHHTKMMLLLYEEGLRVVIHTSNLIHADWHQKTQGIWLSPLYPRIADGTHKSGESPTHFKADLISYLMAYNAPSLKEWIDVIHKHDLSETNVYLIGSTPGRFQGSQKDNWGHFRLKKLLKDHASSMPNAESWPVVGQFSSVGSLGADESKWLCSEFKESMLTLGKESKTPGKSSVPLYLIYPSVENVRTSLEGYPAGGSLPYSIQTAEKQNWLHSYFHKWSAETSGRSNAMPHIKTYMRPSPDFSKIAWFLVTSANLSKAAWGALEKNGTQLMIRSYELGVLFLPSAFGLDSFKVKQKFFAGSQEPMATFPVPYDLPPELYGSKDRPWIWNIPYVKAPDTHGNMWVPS
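Signal: AlphaScreen proximity between streptavidin donor and anti-FITC acceptor beads on intact substrate. Reaction: Tdp1 1 nM, substrate 15 nM final, 5 min RT after 15 min compound preincubation.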
DT40 TDP1 CPT = DT40-hTDP1 cell growth loss with CPT. Potency, µM (titrated, usually from 46.2 µM), without a hit: top-dose activity change, negative = growth inhibition, usual class: inhibitors. 420,000 compounds, 12% hits. chicken DT40 Tdp1-/-;hTDP1 cells + 20 nM CPT, ATP luminescence, 48 h. AID 686979; further: potency means the concentration at half of the fitted maximal effect; on the % scale 0 is the no-effect control and ±100 the full control effect; nearly all actives have a fitted effect of over 55% in size
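Chicken DT40 Tdp1-/- cells stably complemented with human TDP1 were seeded at 400 cells/well in medium containing 20 nM camptothecin, exposed to pin-transferred compounds, and grown at 37 °C for at least 48 hr. Viability was read as ATP luminescence.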
* = called active by the depositor; ? = inconclusive; nt = no result given; [ ] = dose if it differs, or a comment. Most compounds without a hit are left out; they make up all but 19% or so of the library. Unless noted, the call rests on the fitted dose curve; in most records, active means well fitted curve in the direction sought with a large enough effect; inconclusive means small, poorly fitted or top-dose-only effect, or another doubt; inactive means no such curve, though single readings can be large; an effect the other way counts as inactive or inconclusive.

SMILES	IL-1B inflam inh	TGFb SMAD3 inh	HepG2 tox	DT40 TDP1 no CPT	TDP1 block	DT40 TDP1 CPT
COC(=O)c1c(SCc2ccc(C#N)cc2)nc(=O)[nH]c1C	-5	5%	-12%	-19%	-7%	-27%
COc1cc(NC(=O)N2CCc3c(sc4c3CCCC4)C2c2ccccc2)cc(OC)c1OC (centres undefined)	nt	0%	3%	21µM*	1%	10µM*
Cc1ccc(NC(=O)Nc2ccc(F)cc2)cc1Cl	?	-7%	-5%	23µM*	-3%	?
COc1ccc(/C=C/C(=O)c2cc(Cl)cc(Cl)c2O)c(OC)c1	-13	2%	10%	?	4%	-10%
COc1cc(C(=O)Nc2nonc2-c2ccc(Cl)cc2)cc(OC)c1OC	nt	-15%	-21%	?	5%	?
CCc1ccc(S(=O)(=O)c2cn(CC(=O)Nc3ccc(C)cc3)c3ccccc3c2=O)cc1	nt	-11%	-2%	?	6%	-1%
O=C(CSC1=Nc2ccccc2N=C(c2ccc(F)cc2)C1)Nc1ccccc1	nt	?	-2%	?	5%	?
Cc1c(C(=O)OCc2ccccc2)[nH]c2c1C(=O)CC(c1ccco1)C2 (centres undefined)	0	2.5µM*	-44%	0.92µM*	?	0.82µM*
CCN(c1nc(N)c(C(=O)N=C(N)N)nc1Cl)C(C)C	-3	-3%	-13%	7.3µM*	12%[56.1 µM]	21µM*
COc1ccc(S(=O)(=O)NCC(c2cccnc2)N2CCN(c3ccc(F)cc3)CC2)cc1C (centres undefined)	?	-27%	-6%	16µM*	2%[56.1 µM]	15µM*
COc1ccc(-c2csc(NC(C)c3nc4cc(Cl)c(N5CCCCC5)cc4n3CCOCCO)n2)cc1 (centres undefined)	-24	?	-7%	?	nt	13µM*
Cc1nc(Cl)sc1C(=O)Nc1ccccc1	4	23%	5%	-25%	4%	8%
CCc1ccccc1NC(=O)CSc1ncc(S(=O)(=O)c2ccc(C(C)C)cc2)c(N)n1	nt	?	-12%	?	1%	?
CCc1ccc(Sc2cc(C(=O)NCCCN3CCC(C)CC3)c3ccccc3n2)cc1	nt	?	-90%	16µM*	5%	16µM*
CC(=O)Nc1cccc(-c2ccnc3c2CC(C(=O)Nc2cccnc2)O3)c1 (centres undefined)	12	-10%	-11%	?	nt	-32%
CC1CCN(CCOc2ccc(C(=O)c3ccccc3)cc2)CC1	-5	-26%	-23%	?	nt	16µM*
CN(CC(=O)Nc1ccc(Cl)c(C(F)(F)F)c1)C(=O)c1cccs1	?	-2%	3%	16µM*	-13%	?
CC(C)C[C@H]1CNC(=O)C(=O)N1CC1CCN(CCc2ccccc2)CC1	-7	-17%	-6%	17%	nt	-12%
CCOC(=O)c1sc(NC(=O)CNCc2ccccn2)c(C(=O)OCC)c1C	10	-4%	-11%	26µM*	11%	?
Cc1oc2c(cc(NS(=O)(=O)c3ccc(F)cc3)c3ccccc32)c1C(=O)OCc1ccccc1	nt	9%	-3%	?	nt	?
COc1cc2nc(N3CCCC(O)C3)c(CNCc3ccccc3F)cc2c(OC)c1OC (centres undefined)	nt	nt	nt	-26%	nt	-1%[9.04 µM]
COC(=O)C1=C(N)Oc2cc(C)[nH]c(=O)c2C1c1ccccc1OC (centres undefined)	12	-6%	-39%	-17%	nt	-22%
CCN(CC)CCNc1ccc(CO)c2sc3ccccc3c(=O)c12	-105*	?	-15%	1.2µM*	14%[56.1 µM]	0.58µM*
O=c1[nH]c(C2CCN(S(=O)(=O)c3ccc(C(F)(F)F)cc3)CC2)nc2c1nnn2Cc1ccc(F)cc1	-57*	?	10%	?	nt	?
Cn1c(=O)oc2cc(S(=O)(=O)N3CCCC(C(=O)Nc4nccs4)C3)ccc21 (centres undefined)	3	3%	-14%	21µM*	5%	?
SMILES	IL-1B inflam inh	TGFb SMAD3 inh	HepG2 tox	DT40 TDP1 no CPT	TDP1 block	DT40 TDP1 CPT
Cc1ccc(S(=O)(=O)N2C[C@H]3[C@H]4C(=O)N(c5ccccc5)C(=O)[C@H]4CC(=O)[C@H]3[C@@H]2c2ccccc2F)cc1	22	5%	4%	1%	nt	7%
CC1(c2nc3ccccc3[nH]2)CCCC2=Nc3ccccc3CN21 (centres undefined)	-14	nt	nt	18µM*	nt	?
Cn1cnc(S(=O)(=O)N2CCCC(C(=O)NCc3ccc(Cl)cc3)C2)c1 (centres undefined)	nt	5%	3%	2%	-4%	1%
O=C(C1CC1)N1CCc2cc(Br)c(S(=O)(=O)N3CCCCCC3)cc21	12	4%	-2%	?	nt	16µM*
COc1ccccc1S(=O)Cc1ccc(C(=O)NCc2ccccc2Cl)o1 (centres undefined)	-26	-9%	-15%	?	4%	16µM*
COc1ccccc1C(=O)NC(=O)COC(=O)C1(C)CC1(Cl)Cl (centres undefined)	2	-1%	-2%	1%	nt	3%
CCN(CC)C(=O)CSc1nc(-c2ccccc2F)nc2c1Cc1c(CO)cnc(C)c1O2	nt	3%	2%	4.6µM*	5%	3.7µM*
CCOC(=O)CC(=O)CSc1nc2c(sc(=S)n2-c2ccc(C)c(C)c2)c(=O)[nH]1	-4	0%	-11%	-14%	nt	-3%
CCC1(C)CC(c2nc(-c3ccc(OC)cc3)cs2)CCS1 (centres undefined)	26	-64%	-11%	?	-4%	?
CC(C1CC1)N(C(=O)c1ccccc1[N+](=O)[O-])c1ccccc1 (centres undefined)	-14	-1%	-11%	8.2µM*	3%	21µM*
COc1ccc(-c2csc(NC(C)c3nc4cc(Cl)c(Cl)cc4n3CCOCCO)n2)cc1 (centres undefined)	?	?	-47%	18µM*	nt	?
Cc1ccccc1C(=O)OCc1cc(=O)n2nc(-c3cccs3)sc2n1	nt	-11%	-27%	-13%	5%	-21%
